An excerpt weighted towards active compounds, which were near 21% of everything screened.
SARS PLP yeast = SARS-CoV PLP inhibition in yeast. 330,000 compounds, 0.19% hits. Potency, µM (doses to about 32.9 µM), without a hit: at the highest dose activity, positive = growth rescue, actives largely listed as activators. AID 485353. S. cerevisiae expressing SARS-CoV PLpro, growth rescue; further: potency means the concentration at half of the fitted maximal effect; 0% is about no effect; nearly all actives have a fitted effect of over 55% in size
Pf growth 96h = P. falciparum growth inhibition at 96 hours | P. falciparum luciferase reporter growth, 96 h | Potency, µM (top dose mostly 28.7 µM), for inactives: at the highest dose activity change, negative = inhibition, usual class: inhibitors | 320,000 compounds, 6.9% hits; active means well fitted inhibition curve with a large enough effect; inconclusive means small, poorly fitted or top-dose-only effect, or another doubt; inactive means no such curve, though single readings can be large or run the other way; further: potency means the concentration at half of the fitted maximal effect; on the % scale 0 is the no-effect control and ±100 the full control effect
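96 h incubation, 37 C, 5% CO2, of luciferase-reporter P. falciparum-infected RBCs (2% hematocrit, 0.05% parasitemia final) with test compounds; endpoint luminescence.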
Shiga toxin inh = inhibitors of Shiga toxin in Vero cells | 290,000 compounds, 9.2% hits | inhibition, % at 38.7 µM | Vero cells, Shiga toxin protein synthesis inhibition reporter; in the data active means inhibition mostly above about 28%, no sharp cut-off; inactive means mostly below about 43%; further: 0% is about no effect
NS1 inh = blocks influenza NS1 protein function; Potency, µM (titrated, usually from 46.1 µM), inactives show at the highest dose activity, positive = more growth; 270,000 compounds, 0.4% hits; AID 2326; further: potency means the concentration at half of the fitted maximal effect; actives are rising curves; nearly all actives have a fitted effect of over 50% in size
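OD600 was taken as the measure of yeast growth restored by compound in an NS1-expressing S. cerevisiae strain. Cells had been washed out of glucose medium and diluted 1:100 into galactose -URA medium, pH 6.0.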
Cycloheximide cs = counter-screen hit for Shiga toxin inhibitors, cycloheximide; cell reporter, cycloheximide protein synthesis inhibition counterscreen; max response, %; 300,000 compounds, 12% hits; in the data active means max response mostly above about 13%, no sharp cut-off; inactive means mostly below about 14%; further: read at 38.3 µM for the half of the compounds with a filed dose; 0% is about no effect
Pf growth 48h = inhibits P. falciparum growth in the first generation, 48 h | 310,000 compounds, 5.9% hits | AID 504832 | P. falciparum luciferase growth in erythrocytes, 48 h | Potency, µM (doses to about 28.7 µM), without a hit: top-dose activity change, negative = inhibition, usual class: inhibitors; active means well fitted inhibition curve with a large enough effect; inconclusive means small, poorly fitted or top-dose-only effect, or another doubt; inactive means no such curve, though single readings can be large or run the other way; further: potency means the concentration at half of the fitted maximal effect; on the % scale 0 is the no-effect control and ±100 the full control effect
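Parasite viability was followed by luminescence of a genomically integrated firefly luciferase. Cultures held 0.1% parasitemia at 2% hematocrit (final), incubated under 5% CO2 at 37 C.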
* hit, by the source's call; ? = inconclusive; / = not tested or not shown; + = active, no number; [ ] = dose if it differs, or a comment. Unless noted, the call rests on the fitted dose curve.

SMILES	SARS PLP yeast	Pf growth 96h	Shiga toxin inh	NS1 inh	Cycloheximide cs	Pf growth 48h
Cc1ccc(/C=C(\C#N)C(=O)NCCN2CCOCC2)cc1	-3%	14%	-8	/	-9	?
Cc1ccc(NC(=O)Nc2ccc3c(c2)nc(C)n3C)cc1C	0%	?	108*	0%	45*	127%
CC(C)OC(=O)Cn1c(=O)oc2ccccc21	-10%	2.3µM*	-1	0%	-2	/
O=C(Nc1ccc(Cc2ccncc2)cc1)C1CC1	-1%	-18%	27	4%	-1	-10%
CCOc1ccc(NC(=O)CCSc2ccc3ccccc3n2)cc1	-28%	26%	15	-11%	15*	-9%
CN(C)c1ccc(P(=O)(OC2CCCCC2)C(Nc2ccccc2)c2cccnc2)cc1 (stereo unspecified)	-5%	2.9µM*	7	-1%	2	9.3µM*
O=C(NCc1ccc(Cl)cc1)Nc1ccc(F)cc1	0%	?	29	1%	49*	23%
C/C(=N\NC(=O)c1ccccc1F)c1cccc(NC(=O)c2ccccc2)c1	2%	4%	52*	7%	24*	27%
CN(C)C(=O)CSc1ccccc1C(=O)OCC(=O)NC1CC1	-1%	-26%	/	/	/	?
O=C(c1cnn2c(C(F)(F)F)cc(-c3cccs3)nc12)N1CCCC1	-1%	-22%	-14	3%	-1	-1%
Cc1cccnc1NC(=O)c1csnn1	-1%	30%	-15	2%	-3	15%
O=c1ccc(-c2nc3ccccc3n2Cc2ccc(Cl)cc2)c[nH]1	3%	9.3µM*	-1	-2%	-12	5.9µM*
O=C(c1cc2ccccc2o1)N1CCN(c2ccccc2Cl)CC1	-35%	7.4µM*	12	-97%	5	/
CCOP(=O)(c1ccc(N(C)C)cc1)C(O)c1ccccc1 (stereo unspecified)	2%	/	-12	0%	-4	12µM*
O=C(Nc1ccc(-c2ccc3nncn3n2)cc1)C1CCCC1	-2%	11%	87*	/	22*	40%
CC(C)NC(=O)COC(=O)C1CSC2(c3ccc(Br)cc3)CCC(=O)N12 (stereo unspecified)	2%	4%	14	/	5	7%
CC(C)(C)C1CCC(=O)N(CCC#N)CC1 (stereo unspecified)	7%	47%	8	-8%	-4	6%
Cc1cccc(NC(=S)NC(C)C(c2ccccc2)N2CCN(C)CC2)c1C (stereo unspecified)	-2%	-25%	-6	/	-6	?
N#CS.N=C=S.N=C=S.[Cu].[NH2-].[NH2-].[NH2-].[NH2-].c1ccc2ncccc2c1	/	/	/	1%	/	/
COC(=O)c1ccc(COc2ccc(/C=N/N3CCN(C)CC3)cc2)cc1	1%	10%	155*	-9%	56*	124%
CC(=C/c1ccccc1)/C=N/NC(=O)CSc1nc(C)cc(C)n1	-21%	2%	-13	-9%	10	8%
C[C@@H](NC(=O)Cn1ccc(N)nc1=O)c1cccc2ccccc12	3%	8%	/	/	/	43%
O=C(Nc1ccccc1C(=O)O)c1ccc(CN2C(=O)c3ccccc3C2=O)cc1	-1%	-8%	-13	9%	1	2%
Cc1ccc(NC(=O)C2CC(=O)N(C(C)C)C2)cc1C (stereo unspecified)	-3%	0%	/	29%	-2	-16%
CN1C(=O)C2(C(C#N)=C(N)N(c3ccc(Cl)cc3)C3=C2C(=O)CC(C)(C)C3)c2ccccc21 (stereo unspecified)	7%	13µM*	-7	1%	-1	/
SMILES	SARS PLP yeast	Pf growth 96h	Shiga toxin inh	NS1 inh	Cycloheximide cs	Pf growth 48h
Cc1ccc2[nH]c(CNC(=O)C3CCCCC3)cc2c1	-4%	22%	14	-4%	12	-8%
CC1O[C@@H](O[C@H](C)CC[C@@H](C)O[C@H]2OC(C)[C@@H](O)C[C@H]2O)C(O)C[C@H]1O (stereo partly specified)	-2%	53%	/	/	/	-19%
Cc1ccnc(NC(=O)c2ccc(OCC3CCCO3)cc2)c1 (stereo unspecified)	-2%	3%	/	/	/	-44%
CN(C)S(=O)(=O)c1cccc(NC(=O)COC(=O)c2cc(=O)c3ccccc3o2)c1	0%	43%	22	7%	5	38%
COC(=O)c1cc(OC)c(OC)cc1NC(=O)c1c(-c2ccccc2Cl)noc1C	-10%	13%	-4	-13%	-5	?
COc1cccc(/C=N/NC(=O)c2[nH]c(C)c(C(=O)N/N=C/c3cccc(OC)c3)c2C)c1	0%	?	73*	0%	14	43%
Nc1cccc(-c2nc3ccccc3[nH]2)c1	4%	162%	71*	-7%	22*	180%
C/C(=N/NC(=O)c1nnn(-c2nonc2N)c1-c1ccccc1)c1ccncc1	2%	7.4µM*	-15	8%	-3	17%
CCOc1ccc(NC(=O)CSc2nnc(C3CC3)n2C)cc1	-2%	2.1µM*	2	4%	-1	-3%
CC(=O)NC(Cc1ccc(F)cc1)C(=O)NC1CCN(c2ncccc2[N+](=O)[O-])CC1 (stereo unspecified)	-2%	15%	13	/	-2	13%
Cc1ccc(N2C(=O)N(CC(=O)Nc3c(C)cc(C)cc3Cl)C(=O)C2C)cc1 (stereo unspecified)	8%	2%	/	/	/	?
CC(=O)N(CC(=O)Nc1nn(-c2ccccc2)nc1C(N)=O)Cc1ccccc1	-3%	/	-18	-9%	1	1µM*
N/C(=N\OC(=O)Cc1cccs1)c1ccc([N+](=O)[O-])cc1	-48%	65%	+	-9%	31*	34%
Cc1ccc(-c2cc(C(=O)NCc3ccc4c(c3)OCO4)[nH]n2)c(O)c1C	7%	12µM*	8	?	12	0%
CC1CCc2[nH]c3ccc(C(=O)NCCCOC(C)C)cc3c2C1 (stereo unspecified)	1%	-11%	33	/	14	12%
C=CCc1c(C)c(C#N)c2nc3ccccc3n2c1N1CCCCC1	-2%	1.9µM*	6	0%	-2	?
[O-]/C(=C(\C(=S)NCc1ccccc1)[n+]1ccccc1)c1ccc(Cl)s1	2%	-28%	14	/	-2	0%
COc1cc(/C=C(\C#N)C(=O)Nc2cccc(C(=O)O)c2)ccc1OCc1ccc(Cl)cc1	-1%	69%	107*	-5%	52*	24%
